The list is not random: actives were taken first. Their share in the collection is about 19%.
KB-V1 MDR tox: qHTS assay for MDR1-selective chemotherapeutics: Primary screen using the drug-selected MDR subline cells KB-V1; KB-V1 MDR cells viability, CellTiter-Glo, 72 h; Potency, µM (doses to about 46.1 µM), actives largely listed as cytotoxic; hit rate 3.4% among 400,000; AID 1347076, 2019; further: nearly all actives have a fitted effect of over 60% in size
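Readout: CellTiter-Glo luminescence, 10 min after addition. Cells: KB-V1 MDR subline, 72 h at 37 degrees C with compound. Analysis: corrected, normalized data fitted to concentration-effect curves.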
TDP1 cell noCPT: qHTS for Inhibitors of human tyrosyl-DNA phosphodiesterase 1 (TDP1): qHTS in cells in absence of CPT; DT40 Tdp1-/- hTDP1 cells, no CPT, ATP luminescence, 48 h; Potency, µM (highest dose often 46.2 µM), inactives show at the highest dose activity change, negative = growth inhibition, most hits filed as inhibitors; hit rate 15% among 420,000; further: nearly all actives have a fitted effect of over 55% in size
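Stably hTDP1-transfected Tdp1-null chicken DT40 cells were treated with library compounds minus camptothecin and grown for at least 48 hr at 37 °C, after which cellular ATP was quantified by luminescence.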
HT1080 IDH1KD tx: qHTS for induction of synthetic lethality in tumor cells producing 2HG: qHTS for the HT-1080-IDH1KD cell line | HT-1080 IDH1 knockdown viability, ATP luminescence, 48 h | Potency, µM (top dose mostly 46.1 µM), for inactives: top-dose activity, negative = toxicity, most hits filed as cytotoxic | hit rate 2% among 360,000;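 further: 0% = DMSO wells and -100% = cell-free medium wells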
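CellTiter-Glo luminescence after 48 h compound exposure at 37 degrees C of IDH1-knockdown HT-1080 cells in 5% FBS RPMI. %Activity scaled between DMSO wells and cell-free media wells, with curves fitted and assigned curve classes.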
DT40 TDP1 CPT: qHTS for Inhibitors of human tyrosyl-DNA phosphodiesterase 1 (TDP1): qHTS in cells in presence of CPT; chicken DT40 Tdp1-/-;hTDP1 cells + 20 nM CPT, ATP luminescence, 48 h; Potency, µM (series often up to 46.2 µM), for inactives: top-dose activity change, negative = growth inhibition, most hits filed as inhibitors; hit rate 12% among 420,000; further: nearly all actives have a fitted effect of over 55% in size
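Chicken DT40 Tdp1-/- cells complemented with human TDP1, 400 cells/well, exposed to compounds plus 20 nM camptothecin for at least 48 h at 37 C; viability read as ATP content by CellTiter-Glo luminescence.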
KB-3-1 tox: qHTS assay for MDR1-selective chemotherapeutics: Primary screen using the parental adenocarcinoma cell KB-3-1 | KB-3-1 viability, CellTiter-Glo ATP luminescence, 72 h | Potency, µM (doses to about 46.1 µM), most hits filed as cytotoxic | hit rate 1.4% among 400,000 | AID 1347075, 2019; further: nearly all actives have a fitted effect of over 60% in size
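Cytotoxicity in the drug-sensitive parental line KB-3-1 was scored as loss of CellTiter-Glo luminescence following 72 h incubation with compound. Values come from curve fitting of normalized concentration-response data.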
HT1080-NT tox: qHTS for induction of synthetic lethality in tumor cells producing 2HG: qHTS for the HT-1080-NT fibrosarcoma cell line. Potency, µM (series often up to 46.1 µM), for the others: at the top dose activity, negative = less viability, usual class: cytotoxic. hit rate 1.6% among 360,000. HT-1080-NT fibrosarcoma viability, CellTiter-Glo ATP luminescence, 48 h;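 further: NT is the 2HG producing partner of a matched IDH1 knockdown line; 0% = DMSO-treated cells and -100% = media-only wells without cells; nearly all actives have a fitted effect of over 55% in size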
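Fibrosarcoma NT cells, 750 per well in 5% FBS RPMI, were exposed to compound for 48 hours. Viability: CellTiter-Glo luminescence.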
* marks the source's active call; other numbers are inactive results. The call rests on the fitted dose curve; in most records, active means well fitted curve in the direction sought with a large enough effect; inconclusive means small, poorly fitted or top-dose-only effect, or another doubt; inactive means no such curve, though single readings can be large; an effect the other way counts as inactive or inconclusive. Unless noted, on the % scale 0 is the no-effect control and ±100 the full control effect; potency means the concentration at half of the fitted maximal effect.

For COc1ccc(-c2cc(C(=O)N3CCN(c4ncccn4)CC3)c3ccccc3n2)c(OC)c1 the results were KB-V1 MDR tox inconclusive, TDP1 cell noCPT 23.1µM*, HT1080 IDH1KD tx 0.0%, DT40 TDP1 CPT inconclusive, KB-3-1 tox inactive and HT1080-NT tox -12.9%.
`Cc1ccc(S(=O)(=O)c2nc(S(=O)(=O)c3ccc(C)cc3)c(N3CCN(CCO)CC3)s2)cc1` gave KB-V1 MDR tox inactive, TDP1 cell noCPT inconclusive, HT1080 IDH1KD tx inconclusive, DT40 TDP1 CPT 23.1µM*, KB-3-1 tox inactive and HT1080-NT tox inconclusive.
Cc1ccc(SCCNC(=O)c2ccc(C)c([N+](=O)[O-])c2)cc1 was read as KB-V1 MDR tox 23.1µM*, TDP1 cell noCPT -33.8%, HT1080 IDH1KD tx -3.6%, DT40 TDP1 CPT inconclusive, KB-3-1 tox inactive and HT1080-NT tox 8.1%.
Cc1ccc2nc3n(c(=O)c2c1)-c1cc2ccccc2cc1C(=O)NC3Cc1ccc(O)cc1 (configuration not stated) was read as KB-V1 MDR tox inactive, TDP1 cell noCPT -14.0%, HT1080 IDH1KD tx 13µM*, DT40 TDP1 CPT -8.3%, KB-3-1 tox inconclusive and HT1080-NT tox 9.2µM*.
`COC(=O)[C@H]1C[C@H]2[C@@H]3CC[C@H]4C[C@@H](OC)CC[C@]4(C)[C@H]3CC[C@]2(C)[C@@]2(CCCO2)O1` gave KB-V1 MDR tox inactive, TDP1 cell noCPT 16.4µM*, HT1080 IDH1KD tx 1.6%, DT40 TDP1 CPT inconclusive, KB-3-1 tox inactive and HT1080-NT tox 1.2%.
`O=S(=O)(NCc1ccccn1)c1ccc(Cl)s1` gave KB-V1 MDR tox inactive, TDP1 cell noCPT -22.5%, HT1080 IDH1KD tx 2.8%, DT40 TDP1 CPT 23.8%, KB-3-1 tox inactive and HT1080-NT tox -8.2%.
Screening CN(C(=O)c1ccc2c(Cl)c3c(nc2c1)CCC3)c1ccccc1F returned KB-V1 MDR tox inactive, TDP1 cell noCPT 29.1µM*, DT40 TDP1 CPT -16.8% and KB-3-1 tox inactive.
For Cc1ccccc1CNC(=O)c1cc2cccc3c2n1CC(C)S3 (configuration not stated) the results were KB-V1 MDR tox inactive, TDP1 cell noCPT inconclusive, DT40 TDP1 CPT inconclusive and KB-3-1 tox inactive.
CCC(=O)c1c(NC(C)C)cc(C)oc1=O was read as KB-V1 MDR tox inactive, TDP1 cell noCPT 6.2%, HT1080 IDH1KD tx 3.3%, DT40 TDP1 CPT 1.4%, KB-3-1 tox inactive and HT1080-NT tox 3.3%.
O=C(COC(=O)CCC(=O)c1ccc(F)cc1)Nc1cccc(S(=O)(=O)N2CCOCC2)c1 was read as KB-V1 MDR tox inactive, TDP1 cell noCPT 1.2%, HT1080 IDH1KD tx -0.7%, DT40 TDP1 CPT -18.8%, KB-3-1 tox inactive and HT1080-NT tox -0.2%.
O=S(=O)(NC1CC2CCC1C2)c1ccc(Br)s1 (configuration not stated) was read as KB-V1 MDR tox inactive, TDP1 cell noCPT 23.1µM*, HT1080 IDH1KD tx 1.3%, DT40 TDP1 CPT inconclusive, KB-3-1 tox inactive and HT1080-NT tox 9.7%.
O=C1CC(=O)Nc2ccccc2N1 was read as KB-V1 MDR tox inactive, TDP1 cell noCPT 5.1%, HT1080 IDH1KD tx 0.5%, DT40 TDP1 CPT 13.8%, KB-3-1 tox inactive and HT1080-NT tox 0.4%.
Screening CC(Oc1ccc(Br)cc1)C(=O)Nc1nc(-c2ccccn2)cs1 (configuration not stated) returned KB-V1 MDR tox inconclusive, TDP1 cell noCPT 3.26µM*, HT1080 IDH1KD tx inconclusive, DT40 TDP1 CPT 4.61µM*, KB-3-1 tox inconclusive and HT1080-NT tox inconclusive.
For Cc1ccc(NC(=O)c2ccc(-c3cc(Cl)ccc3Cl)o2)c(C)c1 the results were KB-V1 MDR tox inactive, TDP1 cell noCPT inconclusive, HT1080 IDH1KD tx -6.1%, DT40 TDP1 CPT 20.6µM*, KB-3-1 tox inactive and HT1080-NT tox -11.8%.
CN(C)c1ccc(C=NNC(=O)c2cccc3ccccc23)c(Cl)c1 was read as KB-V1 MDR tox 3.66µM*, TDP1 cell noCPT 4.11µM*, HT1080 IDH1KD tx inconclusive, DT40 TDP1 CPT 5.17µM*, KB-3-1 tox 5.17µM* and HT1080-NT tox inconclusive.
`CC(C)N(C)c1ncnc2c1ncn2[C@H]1CN(Cc2ccco2)C[C@@H](CO)O1` gave KB-V1 MDR tox inactive, TDP1 cell noCPT 8.6%, HT1080 IDH1KD tx 0.6%, DT40 TDP1 CPT 1.9%, KB-3-1 tox inactive and HT1080-NT tox 7.0%.
For O=C(NCCC1=CCCCC1)c1ccc(Br)o1 the results were KB-V1 MDR tox inactive, TDP1 cell noCPT 9.2µM*, HT1080 IDH1KD tx 12.3%, DT40 TDP1 CPT 8.2µM*, KB-3-1 tox inactive and HT1080-NT tox 15.6%.
`O=C1Nc2ccccc2CN2C(=O)c3cc(Cl)ccc3NC(=O)C12` (configuration not stated) gave KB-V1 MDR tox inactive, TDP1 cell noCPT 5.9%, HT1080 IDH1KD tx 4.3%, DT40 TDP1 CPT -18.8%, KB-3-1 tox inactive and HT1080-NT tox 6.7%.
Screening Cc1ccc(C)c(CN2C(=O)c3ccccc3S(=O)(=O)c3ccc(C(=O)Nc4cc(F)ccc4F)cc32)c1 returned KB-V1 MDR tox inactive and KB-3-1 tox inactive.
For C[C@]12c3[nH]c4cc(-c5ccco5)ccc4c3CCN1C(=O)[C@@H](CC(=O)NCCN1CCOCC1)C[C@@H]2C(=O)N1CCCCC1 the results were KB-V1 MDR tox inactive, TDP1 cell noCPT inconclusive, HT1080 IDH1KD tx -3.5%, DT40 TDP1 CPT -28.3%, KB-3-1 tox inactive and HT1080-NT tox 1.8%.
`CCCCCC1CCC(C(=O)N2CCOCC2)CC1` (configuration not stated) gave KB-V1 MDR tox inactive, TDP1 cell noCPT -14.7%, HT1080 IDH1KD tx 23.7%, DT40 TDP1 CPT -1.9%, KB-3-1 tox inactive and HT1080-NT tox 9.5%.
Screening Cc1occc1C(=O)N/N=C/c1c(O)ccc2ccccc12 returned KB-V1 MDR tox inconclusive, TDP1 cell noCPT 1.03µM*, HT1080 IDH1KD tx 6.51µM*, DT40 TDP1 CPT 0.651µM*, KB-3-1 tox 6.51µM* and HT1080-NT tox inconclusive.
O=C(Nc1ccc(F)cc1)c1sc2cc(C(F)(F)F)cnc2c1-c1cccs1 was read as KB-V1 MDR tox inactive, TDP1 cell noCPT 18.4µM*, HT1080 IDH1KD tx -3.3%, DT40 TDP1 CPT inconclusive, KB-3-1 tox inactive and HT1080-NT tox 1.2%.

From PubChem
